Laboratory results reported in PubChem BioAssay AID485297 (National Center for Advancing Translational Sciences (NCATS), 2010).
About 9,100 (2.8%) of roughly 320,000 compounds were called active. Not shown: some 3% with an inconclusive outcome. Calls come from the whole dose curve; as a rule, active = well fitted activation curve with a large enough effect; inconclusive = small, poorly fitted or top-dose-only effect; inactive = no such curve, though single readings can be large or run the other way. Shown is part of a subset that was picked to be rich in actives.

Assay: qHTS Assay for Rab9 Promoter Activators; note: nearly all actives have a fitted effect of over 60% in size; for activation, negative = inhibition: % of control where 0% means no effect
Settings: Huh7 Rab9 promoter-luciferase reporter, luminescence, 24 h; series mostly up to 9.22 µM; activation, negative = inhibition: at the top concentration
Outline: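 Quantitative HTS format; Huh7 Rab9-luciferase reporter cells (1500/well) receive compound 2 h post-plating, incubate 24 h at 37 °C, then get luciferase reagent for 10 min before luminescence reading.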
Potency is the fitted concentration of half-maximal effect.

activation, negative = inhibition, inactive:
COC(=O)c1sc(NC(=O)COC(=O)C2CCC2)c(C(=O)OC)c1C 1.11%
Cc1ccccc1-c1cc(C(=O)NCC2CC2)n(CC2CC(c3cccnc3)=NO2)n1 (stereo not given) -2.34%
COc1ccccc1C(CNC(=O)c1ccc(C)c(S(=O)(=O)N2CCCCC2)c1)N(C)C (stereo not given) -2.47%
O=C(Nc1ncccc1O)c1ccc(S(=O)(=O)N2CCCC2)cc1 0.0374%
CCOC(=O)N1CCC(NC(=O)c2cnn3ccccc23)CC1 1.89%
O=C(CSC(=S)N1CCOCC1)c1cc(Br)cc(Br)c1O 6.93%
O=C(NCCc1nnc2ccc(SCC(=O)N3CCOCC3)nn12)c1ccccc1 -2.16%
CC(=O)NS(=O)(=O)c1ccc(NC(=O)C2C3C=CC(C3)C2C(=O)O)cc1 (stereo not given) -3.05%
C[C@@H]1NC(=O)[C@@]2(C)[C@@H](c3ccccc3)[C@H]3COc4ccccc4[C@@H]3N2C1=O 6.2%
CC(=O)c1ccc(N2CCN(CC(O)c3ccccc3)CC2)cc1 (stereo not given) -2.02%
O=C(Nc1nnc(-c2ccccc2)o1)c1cc(-c2cccs2)nc2ccccc12 -1.42%
CC[C@H](C)C(=O)N[C@H]1CCCN1C(=O)/C=C/c1ccccc1 -2.26%
Cc1ccc(C(=O)N/C(=C/c2cccs2)C(=O)NCC2CCCO2)cc1 (stereo not given) -0.356%
COc1cc(C(c2c(NC(=O)c3ccco3)sc(C)c2C)N2CCOCC2)cc(OC)c1OC (stereo not given) 0.98%
O=C(OCC(=O)N1CCCCCC1)c1cnc(Cl)c(Cl)c1 2.37%
Cc1cccc(NC(=S)NCCc2ccc(Cl)cc2)c1C -1.92%
O=C(/C=C(O)/C=C/c1ccc(O)cc1)/C=C/c1ccc(O)cc1 -2.14%
O=C(/C=C/c1cccc([N+](=O)[O-])c1)OCC(=O)N1CCOCC1 -2.78%
Cc1ccc(OCCCC(=O)Nc2ccc3c(c2)OCCO3)cc1 -3.01%
Cc1ccc(-c2nnc(-n3nnc4ccccc43)c3ccccc23)cc1 0.115%
C=CCNc1nc(N)c(C(=C(C#N)C#N)c2ccccc2)s1 -0.832%
O=C(NCCCc1ccccc1)c1cc(COc2c(F)cccc2F)on1 24.9%
CCNC(=O)CC1C(=O)N(c2ccc(OC)cc2)C(=S)N1CCc1ccncc1 (stereo not given) 1.18%
COc1ccc(S(=O)(=O)N2CCOCC2)cc1NC(=O)Cc1coc2cc(C)ccc12 -2.27%

Potency, active:
Cc1ccc(C(=O)NNc2ncnc3ccccc23)cc1 3980 nM
CC(=O)Nc1cccc(-c2csc(Nc3cccc(C)n3)n2)c1 1580 nM
CC(C)(C)c1csc(NC2=NS(=O)(=O)c3ccccc32)n1 1260 nM
CCC(=O)NC(=Nc1nc2ccccc2s1)NC(=O)CC 3550 nM
COc1cccc2cc(C(N)=O)/c(=N\NC(=O)c3ccccc3)oc12 3550 nM
Cc1[nH]n(C(N)=S)c(=O)c1N=Nc1ccc(Cl)cc1Cl 3980 nM
